Experimental findings from PubChem BioAssay (Tox21) are described below.

Several values for one entry are separate records, joined by “and”; a condition that tells them apart may be missing. Equal values may be shown once. Records with an inconclusive call do not appear. A call without a number means that no potency is given here. Some compounds were tested as several samples or in several runs, with calls that do not always agree. Activity calls are given as the source filed them. Calls come from the whole dose curve; as a rule, active = well fitted activation curve with a large enough effect in the repeat runs; inconclusive = weak or mixed curves; inactive = flat fitted curve, though single readings scatter.
Potency is the fitted concentration of half-maximal effect.

The nature of this experiment: A CellTox Green Cytotoxicity Assay to monitor cytotoxicity in HepG2 cells - 32 hour (AID 1224883). Note: nearly all actives have a fitted effect of over 50% in size. The settings on record: CellTox Green fluorescence; series mostly up to 76.8 µM. From the text:
National Center for Advancing Translational Sciences [NCATS]
NIH Chemical Genomics Center [NCGC]
U.S. Environmental Protection Agency [EPA]
National Institutes of Environmental Health Sciences [NIEHS]
National Toxicology Program [NTP]
Cell-based models are critical for drug discovery. Determining the natural cytotoxic effects resulting from test compounds is an essential research activity. A CellTox Green Cytotoxicity Assay to monitor cytotoxicity in real time of continues cell culture during 40 hours of the compound treatment was used to screen Tox21 10K library compounds in HepG2 cells. CellTox Green Cytotoxicity Assay is a nonlytic, homogeneous, biofluorescent method to measure cytotoxicity in cell culture after experimental manipulation. The assay system uses a proprietary asymmetric cyanine dye that is excluded from viable cells but preferentially stains the dead cell's DNA. […] Viable cells produce no appreciable increases in fluorescence. Therefore, the fluorescence signal produced by the binding interaction with dead cell DNA is proportional to cytotoxicity.
The mixture of HepG2 cell suspension and reagents were dispensed at 600cells/6 ul/well in 1536-well tissue culture treated black solid bottom plates using a Multidrop dispenser. After the assay plates were incubated at a 37 C/5% CO2 incubator for 5 hours, 23 nL of compounds dissolved in DMSO, positive and negative controls was transferred to the assay plate by a pintool work station. The plates were incubated at 37 C for 40 hours. The fluorescence intensity were measured at 0h, 8h, 16h, 24h, 32h and 40h time points using ViewLux plate reader during compound treatment.
In the case of `N#CS`, the Potency entry was “inactive”.
The same measure for `CCCCCCCCCCCCCC[P+](CCCCCC)(CCCCCC)CCCCCC`: 12.4 µM (active) and 17.5 µM (active); for `O=[N+]([O-])c1ccccc1O`: “inactive”.
In the case of `O=P1(N(CCCl)CCCl)NCCCO1` (stereo not given) it was “inactive”.
In the case of `CCCCCCCCn1cc[n+](C)c1` it was “inactive”; in that of `COP(=O)(OC)C(O)C(Cl)(Cl)Cl` (stereo not given), “inactive”.
On to `CCCCCCCCCCn1cc[n+](C)c1`, for which the Potency is 44.1 µM (active) and 54.9 µM (active).
For the compound `O=C(O)CC(O)(CC(=O)O)C(=O)O`, the Potency entry is “inactive”.
The same measure for `O=S(=O)(O)O`: “inactive”; for `O=C(O)C(Cl)Cl`: “inactive”; for `CCC(=O)C(CC(C)N(C)C)(c1ccccc1)c1ccccc1` (stereo not given): 43.8 µM (active) and 48.6 µM (active) and inactive.
The same measure for `CCCCCCCCCCCCOS(=O)(=O)O`: “inactive”; for `O=[N+]([O-])O`: “inactive”.
The same measure for `CCCCn1cc[n+](C)c1`: “inactive”; for `Nc1ccc(-c2ccc(N)c(Cl)c2)cc1Cl`: 17.5 µM (active) and 14.4 µM (active) and 27.5 µM (active).
On to `COc1ccc(N)cc1`, for which the Potency entry is “inactive and 245 nM (active)”.
`CCCC[N+]1(C)CCCC1`: the Potency result is “inactive”.
Turning to `C1CCC(NC2CCCCC2)CC1`, the Potency entry is “inactive”.
In the case of `C[C@]12CCC(=O)C=C1CC[C@@H]1[C@@H]2CC[C@]2(C)C(=O)CC[C@@H]12` it was “inactive”; in that of `O=C(O)C(Cl)(Cl)Cl`, “inactive”.
In the case of `O=c1nc(O)n(Cl)c(=O)n1Cl` it was “inactive”.
In the case of `CC(=O)[O][Hg][c]1ccccc1` it was 1.53 µM (active) and 1.95 µM (active) and 1.07 µM (active); in that of `Cc1cc(Cl)ccc1OCC(=O)O`, “inactive”; in that of `O=C(O)COc1ccc(Cl)cc1Cl`, “inactive”.
As to `O=C(O)c1ccccc1O`, the Potency entry is “inactive”.
The same measure for `Nc1ccccc1`: “inactive”; for `C[N+](C)(C)Cc1ccccc1`: “inactive”.
In the case of `CN(C)[C@@H]1C(=O)C(C(N)=O)=C(O)[C@@]2(O)C(=O)C3=C(O)c4c(O)cccc4[C@@](C)(O)[C@H]3[C@H](O)[C@@H]12` it was “inactive”; in that of `CC(=O)O`, “inactive”.
In the case of `CCC[N+]1(C)CCCCC1` it was “inactive”; in that of `CC[N+]1(C)CCCC1`, “inactive”; in that of `OCCOc1ccccc1`, “inactive”.
With `Nc1ccc(-c2ccc(N)cc2)cc1`, the Potency result was “inactive”.
In the case of `Nc1ccc(Cl)cc1` it was “inactive”.
The same measure for `CCCC[N+]1(C)CCCCC1`: “inactive”; for `CCCCCC[n+]1ccccc1`: “inactive”; for `CCn1cc[n+](C)c1C`: “inactive”.
The same measure for `O=c1[nH]c(=O)n(Cl)c(=O)n1Cl`: “inactive”; for `COP(=O)(OC)OC=C(Cl)Cl`: “inactive”.
Regarding `CCCC[n+]1cccc(C)c1`, the Potency result is “inactive”.
